HTT aggregate – mutant huntingtin aggregation inhibition | AID 1688 | 220,000 tested, 1.1% active | Potency, µM (titrated, usually from 46.1 µM), without a hit: top-dose activity change, negative = inhibition, actives largely listed as inhibitors | PC12 HttQ103-GFP aggregates, Acumen cytometry, 40 h; active = well fitted curve in the direction sought with a large enough effect; inconclusive = small, poorly fitted or top-dose-only effect, or another doubt; inactive = no such curve, though single readings can be large; an effect the other way counts as inactive or inconclusive; note: % is set by controls: 0 for no effect and ±100 for the full control effect; nearly all actives have a fitted effect of over 60% in size
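PC12 cells stably carrying ecdysone-inducible HTT exon 1 Q103–GFP were induced with tebufenozide (100 nM final) and treated with library compounds in titration. GFP aggregates in lysates were counted by laser scanning cytometry.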
HTT ATP protect – protects HTT-Q103 PC12 cells, measured by ATP; PC12 HTT-Q103 induced, cytoprotection, ATP luminescence, 40 h; Potency, µM (series often up to 56.4 µM), without a hit: cytoprotection (ATP increase), actives largely listed as activators; 230,000 tested, 0.14% active; AID 1471; active = well fitted curve in the direction sought with a large enough effect; inconclusive = small, poorly fitted or top-dose-only effect, or another doubt; inactive = no such curve, though single readings can be large; an effect the other way counts as inactive or inconclusive; note: % of control where 0% means no effect; nearly all actives have a fitted effect of over 45% in size
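Stable PC12 Q103-GFP cells in serum-supplemented, phenol red-free DMEM; induction by tebufenozide at 100 nM final; compound dose series; cell viability quantified luminescently from ATP.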
HPGD inh – inhibitors of human 15-hydroxyprostaglandin dehydrogenase (HPGD); purified HPGD, NADH fluorescence kinetic, PGE2 substrate; Potency, µM, inactives show top-dose activity change, negative = inhibition, hits mostly inhibitors; 150,000 tested, 4.3% active; note: % is set by controls: 0 for no effect and ±100 for the full control effect
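NADH formation kinetics: reaction with 30 uM PGE2 and 1 mM NAD+ (final), 20 nM enzyme, Tris-HCl pH 8 with Tween 20, after 15 min compound preincubation at room temperature. Fluorescence change, last versus first of five reads.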
ALDH1A1 block – inhibitors of human aldehyde dehydrogenase 1A1; AID 1030; Potency, µM (highest dose often 75.3 µM), for inactives: at the top dose activity, negative = inhibition, hits mostly inhibitors; 220,000 tested, 7.3% active; Purified ALDH1A1, NADH fluorescence, propionaldehyde substrate;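 note: plate controls were no enzyme wells and a reference inhibitor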
KDM4E inh – inhibitors of human JMJD2E histone demethylase | B2RXH2 | JMJD2E catalytic domain, FDH-coupled NADH fluorescence (FDH is formaldehyde dehydrogenase) | Potency, µM (series often up to 57.1 µM), without a hit: at the top dose activity change, negative = inhibition, hits mostly inhibitors | 230,000 tested, 1.6% active;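 note: 0% = wells with enzyme and -100% = buffer wells without enzyme; nearly all actives have a fitted effect of over 50% in size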
Target sequence (B2RXH2 1-337 limits assumed): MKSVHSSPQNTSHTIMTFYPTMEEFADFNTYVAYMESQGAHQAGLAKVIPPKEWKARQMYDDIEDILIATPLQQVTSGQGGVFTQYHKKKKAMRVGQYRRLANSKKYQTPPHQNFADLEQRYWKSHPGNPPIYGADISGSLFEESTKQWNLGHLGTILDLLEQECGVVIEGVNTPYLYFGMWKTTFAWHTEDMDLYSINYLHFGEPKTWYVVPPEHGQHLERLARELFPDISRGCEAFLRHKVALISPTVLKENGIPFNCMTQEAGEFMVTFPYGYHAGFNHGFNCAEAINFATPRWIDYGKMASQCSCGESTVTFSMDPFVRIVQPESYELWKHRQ
LMNA splice mod – modulators of lamin A splicing | HeLa LMNA splicing GFP/RFP minigene ratio, 48 h | Potency, µM (doses to about 46.1 µM), for inactives: at the top dose ratio change, negative = inhibition, actives largely listed as inhibitors | 200,000 tested, 0.01% active | AID 1487; active = well fitted inhibition curve with a large enough effect in the signal ratio, with a control signal flat, not every such curve was filed as active; inconclusive = small, poorly fitted or top-dose-only effect, or effect the other way, or a change in a side signal; the % refers to the signal ratio; note: % is set by controls: 0 for no effect and ±100 for the full control effect
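S3 HeLa stable clones carrying a lamin A-EGFP splicing minigene plus DsRed2 were seeded at 600 cells/well in Opti-MEM with 2% FBS, pin-dosed and incubated 48 h at 37°C. Acumen cytometry (488 nm) gave the GFP/RFP total-intensity ratio.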
* = called active by the depositor; ? = inconclusive; / = no result shown; [ ] = another dose, or the depositor's remark. A selection: hits, their analogues and other compounds. The true share with any hit is near 9.2%. Unless noted, calls come from the whole dose curve; as a rule, active = well fitted inhibition curve with a large enough effect (not every such curve was filed as active); inconclusive = small, poorly fitted or top-dose-only effect, or another doubt; inactive = no such curve, though single readings can be large or run the other way. Potency is the fitted concentration of half-maximal effect.

SMILES	HTT aggregate	HTT ATP protect	HPGD inh	ALDH1A1 block	KDM4E inh	LMNA splice mod
NC(=O)c1c(NC(=O)C2CCCO2)sc2c1CCCCC2 (stereo unspecified)	-9%	2%[0.074 µM]	?	20µM*	?	3%
Clc1ccc(-c2nnc(-c3ccccc3)o2)c(Cl)c1	-11%	-18%[1.9 µM]	?	32µM*	-24%	11%
O=S(=O)(c1ccc2oc(=S)[nH]c2c1)N1CCCCC1	-3%[9.22 µM]	6%[10 µM]	/	20µM*	2%	/
CC1=C(c2ccc(C)c(C)c2)S(=O)(=O)N=C1N1CCC(C(=O)NC(C)c2ccccc2)CC1 (stereo unspecified)	/	/	/	/	/	17%[46 µM]
COC(=O)c1ccc(C(/C=C/[C@@H](C)C(=O)NCCc2c[nH]c3ccccc23)NC(=O)OCc2ccccc2)cc1 (stereo partly specified)	/	6%	-10%	?	-2%	/
S=c1[nH]nc(-c2ccco2)n1/N=C/c1ccccc1Cl	-11%	-14%[10 µM]	/	10µM*	2%	-8%
O=C(/C=C/c1cccs1)c1ccc(N2CCOCC2)cc1	2%	-62%	/	-14%	-10%	/
CC(Oc1ccccc1)C(=O)Nc1nc2ccc(S(N)(=O)=O)cc2s1 (stereo unspecified)	/	/	/	/	/	6%[46 µM]
OC1OC[C@@H](O)[C@H](O)[C@@H]1O (stereo partly specified)	2%	56%	/	/	/	-30%
Cn1c(Sc2ccc(Br)cc2)c(C=O)c2ccccc21	10µM*	-60%	-7%	1%	-7%	?
O=C(O)C1CC(=O)N(c2ccc(OCc3ccc(Cl)cc3Cl)cc2)C1 (stereo unspecified)	3%	-33%	14µM*	1%	-3%	1%
Cc1c2c(nc3ccccc13)CC(C)(C)CC2=O	-14%	-41%	/	14µM*	?	-10%[46 µM]
Cc1ccc(C)c(N(CC(=O)Nc2ccccc2C(=O)NCc2ccco2)S(=O)(=O)c2ccccc2)c1	29%	7%[10 µM]	?	?	4µM*	-7%
Cc1ccc(-n2c(Cc3noc4ccccc34)n[nH]c2=S)cc1	-12%	1%	/	14µM*	-26%	/
CCOc1ccc(-c2nc(S(=O)(=O)c3ccccc3)c(N3CCOCC3)o2)cc1	18%	-26%	/	-14%	-6%	?
CCOC(=O)/C(C#N)=C\c1ccc(OCC(=O)Nc2ccc(C)cc2C)c(OC)c1	6%	-42%	?	-14%	-2%	18%
O=C(COc1cccc(NC(=O)c2cccs2)c1)c1ccc(F)cc1	3%	-1%[10 µM]	16µM*	0%	-22%	?
COc1ccc(-c2nc(CSc3nc4ncccc4[nH]3)c(C)o2)cc1OC	/	/	/	/	/	-29%[46 µM]
CCN1C(=O)/C(=C\c2ccco2)C(C(=O)OC)=C1C	19%	-36%	-5%	-10%	-2%	21%
N#CCCN/N=C(/Cc1nc2ccccc2[nH]1)c1cccc(Cl)c1	1%	-13%	-23%	?	?	0%
CCOC(=O)C1=C(c2ccccc2)NC(=S)NC1c1cc([N+](=O)[O-])ccc1OC (stereo unspecified)	12%	11%	-7%	4µM*	-6%	1%
Cc1nc2oc(C(=O)c3ccc(Br)cc3)c(N)c2c2c1COC(C)(C)C2	5%	-16%	/	?	-3%	0%
C/C(=N/NC(=O)CNC(=O)c1ccncc1)c1ccco1	-18%[9.22 µM]	-10%[10 µM]	/	/	-5%	/
Fc1cccc(NC(=S)NCCc2ccccc2)c1	-18%	8%[10 µM]	-24%	?	2%	?
CCCCN(CC)S(=O)(=O)c1ccc(C(=O)Nc2nnc(COC)o2)cc1	?	-36%	-15%	8%	?	-27%
CCOc1ccccc1NC(=O)CSc1nccn1Cc1ccc(F)cc1	/	/	/	/	/	-3%[46 µM]
CC(OC(=O)c1oc2ccccc2c1COc1ccccc1)C(N)=O (stereo unspecified)	5%	-25%	/	2.2µM*	-4%	15%[46 µM]
COC(=O)/C(=C1/OC(=O)C(c2ccccc2)=C1O)c1ccccc1	/	-59%	-12%	0%	-1%	/
COc1ccc(/C=N/NC(=O)c2cccnc2)cc1COc1ccc([N+](=O)[O-])c(C)c1	-23%[9.22 µM]	-50%[10 µM]	/	10µM*	-19%	/

Screening results (PubChem)
